# Experimental data from PubChem BioAssay (NCATS).
# Inconclusive results are not listed. Where a call stands in place of a potency, no number is given. Calls of active or inactive are those of the source. The call rests on the fitted dose curve; in most records, active means well fitted inhibition curve with a large enough effect; inconclusive means small, poorly fitted or top-dose-only effect; inactive means flat fitted curve, though single readings scatter.
# Columns and labels:
# Assay in all cases: qHTS profiling for inhibitors of Plasmodium falciparum proliferation (AID 504749); further: nearly all actives have a fitted effect of over 60% in size
# Conditions in all cases: P. falciparum in erythrocytes, SYBR Green DNA, 72 h; series mostly up to 28.7 µM
# [1] = test system: CP256
# Method in brief: (§1)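 SYBR Green fluorescence (ex 485 nm, em 535 nm) reports parasite DNA after 72 h compound exposure of infected red cells at 0.3% parasitemia, 2.5% hematocrit; signal normalized to 0.29 uM artemisinin and vehicle wells.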
# [2] = test system: CP260
# Method in brief: as §1
# [3] = test system: CP262
# Method in brief: as §1
# [4] = test system: CP265
# Method in brief: as §1
# [5] = test system: CP268
# Method in brief: as §1
# [6] = test system: CP269
# Method in brief: as §1
# [7] = test system: CP286
# Method in brief: as §1
# [8] = test system: CP291
# Method in brief: as §1
# [9] = test system: CP297
# Method in brief: as §1
# [10] = test system: CP305
# Method in brief: as §1
# [11] = test system: CP315
# Method in brief: as §1
# [12] = test system: CP325
# Method in brief: as §1
# [13] = test system: CP329
# Method in brief: as §1
# [14] = test system: CP335
# Method in brief: as §1
# [15] = test system: DFO2036
# Method in brief: as §1
# [16] = test system: DIV14
# Method in brief: as §1
# [17] = test system: DIV17
# Method in brief: as §1
# [18] = test system: DIV30
# Method in brief: as §1
# [19] = test system: Dd2
# Method in brief: as §1
# [20] = test system: CP266
# Method in brief: as §1
# Potency means the concentration at half of the fitted maximal effect.
Compound,Potency [1],Potency [2],Potency [3],Potency [4],Potency [5],Potency [6],Potency [7],Potency [8],Potency [9],Potency [10],Potency [11],Potency [12],Potency [13],Potency [14],Potency [15],Potency [16],Potency [17],Potency [18],Potency [19],Potency [20]
O=c1cc(O)c(Cl)c[nH]1,inactive,inactive,inactive,inactive,inactive,inactive,inactive,inactive,inactive,inactive,inactive,inactive,inactive,inactive,inactive,inactive,inactive,inactive,inactive,
CNS(=O)(=O)Cc1ccc2[nH]cc(CCN(C)C)c2c1,inactive,inactive,inactive,inactive,inactive,inactive,inactive,inactive,inactive,inactive,inactive,inactive,inactive,,inactive,inactive,inactive,inactive,inactive,inactive
COc1cnc(NS(=O)(=O)c2ccc(N)cc2)nc1,inactive,inactive,inactive,inactive,inactive,inactive,inactive,inactive,inactive,inactive,inactive,inactive,inactive,inactive,inactive,inactive,inactive,inactive,inactive,
CC(C)(C#N)c1cc(Cn2cncn2)cc(C(C)(C)C#N)c1,inactive,inactive,inactive,inactive,inactive,inactive,inactive,inactive,inactive,inactive,inactive,inactive,inactive,,inactive,inactive,inactive,inactive,inactive,inactive
CC1=CC(=O)c2ccccc2C1=O,inactive,,inactive,inactive,inactive,inactive,,inactive,inactive,inactive,inactive,inactive,inactive,inactive,inactive,,,inactive,inactive,inactive
O=c1oc2c(O)c(O)cc3c(=O)oc4c(O)c(O)cc1c4c23,,1.41 µM (active),,inactive,,0.757 µM (active),1 µM (active),,1.51 µM (active),,,inactive,inactive,0.849 µM (active),,,,,2 µM (active),
CNCC[C@H](Oc1cccc2ccccc12)c1cccs1,,8.91 µM (active),,,,,12.6 µM (active),inactive,,inactive,inactive,inactive,inactive,,,,3.01 µM (active),10.7 µM (active),6.31 µM (active),inactive
CNC(=O)c1cc(Oc2ccc(NC(=O)Nc3ccc(Cl)c(C(F)(F)F)c3)cc2)ccn1,,,,,,,,,9.53 µM (active),,,,,,,2.69 µM (active),3.01 µM (active),1.07 µM (active),,
Cc1oc(=O)oc1CN1CCN(c2cc3c(cc2F)c(=O)c(C(=O)O)c2n3C(C)S2)CC1 (stereo not drawn),8.91 µM (active),6.31 µM (active),,11.2 µM (active),,,7.94 µM (active),,,,inactive,,,6.01 µM (active),7.94 µM (active),15.1 µM (active),16.9 µM (active),,7.08 µM (active),inactive
CCOC(=O)c1ccc(C#Cc2ccc3c(c2)C(C)(C)CCS3)nc1,,,inactive,,,inactive,,,inactive,,inactive,inactive,inactive,,inactive,,inactive,inactive,inactive,inactive
COc1cccc(N(C)C(=S)Oc2ccc3c(c2)CCCC3)n1,inactive,,inactive,inactive,,inactive,,,,inactive,inactive,inactive,inactive,,inactive,,inactive,,inactive,inactive
CC(C)(Sc1cc(C(C)(C)C)c(O)c(C(C)(C)C)c1)Sc1cc(C(C)(C)C)c(O)c(C(C)(C)C)c1,inactive,3.55 µM (active),,inactive,inactive,inactive,3.98 µM (active),inactive,inactive,inactive,,inactive,inactive,3.61 µM (active),inactive,inactive,inactive,inactive,inactive,inactive
NC(=O)N1c2ccccc2CC(=O)c2ccccc21,inactive,inactive,,inactive,inactive,inactive,inactive,,inactive,inactive,inactive,inactive,,inactive,inactive,inactive,inactive,inactive,inactive,inactive
CCCCCCNC(=O)n1cc(F)c(=O)[nH]c1=O,,,,,,,7.08 µM (active),12 µM (active),,,,,,5.36 µM (active),,5.36 µM (active),8.49 µM (active),13.5 µM (active),,
CCC(C)(C)c1ccc(CC(C)CN2C[C@@H](C)O[C@@H](C)C2)cc1 (stereo partly drawn),inactive,,inactive,inactive,inactive,inactive,,inactive,inactive,inactive,inactive,inactive,inactive,inactive,inactive,,inactive,inactive,,inactive
O=C(O)c1cn(C2CC2)c2cc(N3CCNCC3)c(F)cc2c1=O,,,,,,,,,,,,,,,,,inactive,,3.16 µM (active),

Compound,Potency [1],Potency [2],Potency [3],Potency [4],Potency [5],Potency [6],Potency [7],Potency [8],Potency [9],Potency [10],Potency [11],Potency [12],Potency [13],Potency [14],Potency [15],Potency [16],Potency [17],Potency [18],Potency [19],Potency [20]
CCn1cc(C(=O)O)c(=O)c2cc(F)c(N3CCNCC3)cc21,,,inactive,inactive,,,,,,,inactive,,inactive,,,inactive,inactive,inactive,,
CC(C)(C)C(=O)OCOP(=O)(COCCn1cnc2c(N)ncnc21)OCOC(=O)C(C)(C)C,,,inactive,,inactive,,,inactive,,inactive,inactive,inactive,inactive,,,,,inactive,,inactive
CCOC(=O)c1ccc(OC(=O)CCCCCN=C(N)N)cc1,inactive,,inactive,,inactive,inactive,inactive,inactive,inactive,inactive,inactive,inactive,inactive,,inactive,,4.55 µM (active),inactive,inactive,inactive
CN(Cc1cc(Br)cc(Br)c1N)C1CCCCC1,inactive,,inactive,inactive,inactive,inactive,,inactive,inactive,inactive,inactive,inactive,inactive,,inactive,,inactive,inactive,,inactive
CCCc1nc(C)c2c(=O)[nH]c(-c3cc(S(=O)(=O)N4CCN(CC)CC4)ccc3OCC)nn12,inactive,,inactive,inactive,inactive,inactive,,inactive,,inactive,inactive,inactive,inactive,inactive,inactive,5.36 µM (active),10.7 µM (active),,inactive,
COc1cc2c(Nc3ccc(Br)cc3F)ncnc2cc1OCC1CCN(C)CC1,3.16 µM (active),3.55 µM (active),,3.98 µM (active),2.13 µM (active),5.36 µM (active),3.98 µM (active),3.79 µM (active),,2.39 µM (active),inactive,10.7 µM (active),,4.26 µM (active),0.794 µM (active),1.51 µM (active),2.39 µM (active),,8.91 µM (active),inactive
CN1CCCC(n2nc(Cc3ccc(Cl)cc3)c3ccccc3c2=O)CC1 (stereo not drawn),inactive,,inactive,,inactive,inactive,,,,inactive,inactive,inactive,inactive,,inactive,7.57 µM (active),7.57 µM (active),inactive,11.2 µM (active),inactive
CCn1cc(C(=O)O)c(=O)c2cc(F)c(N3CCN(C)CC3)cc21,,,inactive,,inactive,inactive,7.08 µM (active),,inactive,,inactive,inactive,inactive,,,inactive,inactive,inactive,12.6 µM (active),inactive
C[C@@H](NCCCc1cccc(C(F)(F)F)c1)c1cccc2ccccc12,,4.47 µM (active),inactive,11.2 µM (active),,10.7 µM (active),11.2 µM (active),10.7 µM (active),13.5 µM (active),13.5 µM (active),,15.1 µM (active),,,11.2 µM (active),6.01 µM (active),5.36 µM (active),7.57 µM (active),5.01 µM (active),
N[C@@H](Cc1ccc(O)c(O)c1)C(=O)O,,,inactive,,inactive,inactive,,inactive,inactive,inactive,inactive,inactive,inactive,,,inactive,inactive,inactive,,inactive
O=S(=O)(O)CCS,inactive,,inactive,inactive,inactive,inactive,inactive,inactive,inactive,inactive,inactive,inactive,inactive,inactive,inactive,inactive,inactive,inactive,inactive,inactive
COc1ccc(C(=O)CC(=O)c2ccc(C(C)(C)C)cc2)cc1,inactive,,inactive,inactive,inactive,inactive,,inactive,inactive,inactive,inactive,inactive,inactive,inactive,inactive,inactive,inactive,inactive,,inactive
CCn1cc(C(=O)O)c(=O)c2cc(F)c(N3CCNCC3)nc21,,,inactive,inactive,inactive,,inactive,,inactive,inactive,inactive,inactive,inactive,inactive,,inactive,inactive,inactive,,
CC(N)C12CC3CC(CC(C3)C1)C2 (stereo not drawn),inactive,,inactive,,,inactive,,,7.57 µM (active),,inactive,,,,inactive,,,,inactive,inactive
Oc1c(Cl)cc(Cl)c2cccnc12,,,,,,,,,,,inactive,,10.7 µM (active),,10 µM (active),,,,inactive,inactive
